Screens: PubChem, several laboratories
EBV LMP1 NFkB – Epstein-Barr LMP1 NF-kappaB reporter inhibition | LMP1-induced NF-kappaB luciferase reporter cells, luminescence | inhibition, % at 12.5 µM | 0.69% of 350,000 active | AID 504558; in the data active = inhibition above about 41%;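 note: 0% = neutral control wells and 100% = reference inhibitor control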
TROY signal inh – inhibitors of TROY-dependent NF-kB signaling; inhibition, % at 10 µM; 0.98% of 360,000 active; Q293 LMP1-TROYcd NF-kB luciferase reporter, 4 h;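 active = compounds whose plate-normalised and pattern-corrected inhibition of the luciferase reporter signal at the single screening dose is 50% or more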
Peg3 prom inh – reduces Peg3 promoter-driven luciferase expression in HeLa | 1.7% of 360,000 active | inhibition, % at 20 µM | HeLa PEG-Prom luciferase reporter, luminescence, overnight | AID 588405;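 active = inhibition of at least 50% at 20 µM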
TWEAK-Fn14 inh – inhibitors of TWEAK-Fn14 interaction signaling; 2% of 360,000 active; inhibition, % at 10 µM; TWEAK-stimulated Fn14 reporter cells, luciferase luminescence, 8 h; in the data active = inhibition above about 50%
TRPM1 prom inh – MITF TRPM1 promoter inhibition in SK-MEL-5 cells | SK-MEL-5 TRPM1 promoter luciferase, 24 h | inhibition, % at 12.5 µM | 0.83% of 330,000 active;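 active = mean inhibition across replicates of 60% or more, whatever share of single replicates reaches that level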
Shn3 3UTR inh – inhibitors of Schnurri-3 3'UTR reporter in osteoblasts; inhibition, % at 12.5 µM; Clone20 osteoblast Shn3 3'UTR firefly luciferase, 24 h; 0.52% of 360,000 active; AID 588674;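 active = mean inhibition of at least 75% with every replicate also reaching 75%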;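 note: 0% = median of neutral control wells and 100% = pilot-screen positive control compound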
Starred values were filed as active, the others as inactive; · = not tested or not shown. An excerpt weighted towards active compounds, which were near 4.1% of everything screened.

SMILES | EBV LMP1 NFkB | TROY signal inh | Peg3 prom inh | TWEAK-Fn14 inh | TRPM1 prom inh | Shn3 3UTR inh
Cc1ccc(Cl)cc1N1CCN(C(=O)C(C)n2ncn3cccc3c2=O)CC1 (stereo not drawn) | -7.7 | 0.5 | 15.6 | 5.2 | · | 2.6
O=C(Nc1ccc(-c2nc3ccccc3o2)cc1)c1cc(-n2cnnc2)ccc1Cl | -28.3 | 35.7 | -102.3 | 75.6* | 14.2 | 35.8
CC1CC(OC(=O)C2CCN(S(=O)(=O)c3ccc(F)cc3)CC2)C(=O)O1 (stereo not drawn) | 3.3 | 10.6 | 3.4 | -12.4 | 6.7 | -4.2
O=C(NCc1ccc(Cl)cc1)N1CCc2ccccc2C1 | -2.6 | -55.4 | -65.0 | 38.4 | -2.8 | 12.4
O=C(CN1CCCC1c1cccs1)N1CCN(S(=O)(=O)c2ccccc2)CC1 (stereo not drawn) | 1.3 | 1.5 | -9.6 | 9.9 | -10.2 | -97.6
COc1ccc(/C=C2/CSC/C(=C/c3ccc(OC)c(OC)c3)C2=O)cc1OC | 90.0* | 15.1 | 99.6* | 92.3* | 99.0* | 97.8*
CC1CCCCC1NC(=O)NC(=O)CCl (stereo not drawn) | 0.0 | -11.5 | 55.0* | -2.9 | · | 7.0
Cc1cc(Cl)cc(C)c1OCC(=O)NC1CCCCCC1 | -7.6 | -43.4 | -37.2 | -23.5 | -14.0 | 10.2
Cc1ccc(NC(=O)Cn2c(-c3ccc(F)cc3)cnc2SCC(=O)Nc2c(C)cccc2C)cc1 | -32.6 | -8.8 | 76.5* | -23.3 | 5.4 | 57.6
Cc1cccc2sc(NNC(=O)c3ccc(S(=O)(=O)N4CCc5ccccc5C4)cc3)nc12 | -19.0 | 29.1 | 60.5* | 43.6 | 52.0 | 71.5
COc1ccccc1N(C)S(=O)(=O)c1ccc(C(=O)Nc2cccc(S(=O)(=O)N3CCOCC3)c2)cc1 | -0.8 | 32.9 | 50.1* | 49.4 | -7.1 | 57.0
Cc1ccc(Nc2nc(N)c3ccccc3n2)cc1Cl | -39.7 | 16.2 | -87.4 | 68.0* | 2.2 | 5.3
O=C(NC(=S)Nc1cc(-c2nc3ccccc3[nH]2)ccc1Cl)c1ccc2c(c1)OCO2 | 10.7 | 53.3* | 100.4* | 87.0* | 54.9 | 25.5
O=C(NC(=S)N1CCCc2ccccc21)c1ccco1 | -9.3 | 52.6* | -28.1 | 51.9* | -8.6 | -6.6
Cc1nc(NC(=O)CN2CC(C)OC(C)C2)sc1C(=O)N(C)C (stereo not drawn) | -47.0 | -6.8 | 7.3 | -13.4 | 4.5 | 25.9
C=C1CCC[C@]2(C)C[C@H]3OC(=O)C(CNC(CC)CO)[C@H]3CC12 (stereo partly drawn) | 17.7 | 3.5 | -60.0 | 57.2* | 28.9 | -17.4
Cc1ccccc1-n1nnnc1SCC(N)=O | -4.4 | -8.5 | 12.3 | 1.5 | 5.2 | 13.2
CC(C)NC(=O)c1ccc2c(c1)nnn2C | -3.5 | 1.0 | -1.2 | -5.0 | 13.1 | 7.7
Cc1ccc2[nH]c(CSc3ccccc3)cc(=O)c2c1 | 11.4 | -2.4 | -5.4 | -3.2 | 1.7 | 48.4
Cc1cc(OCC(=O)Nc2sc3c(c2C#N)CC(C)(C)NC3(C)C)c(C(C)C)cc1Cl | -17.4 | 34.8 | 5.3 | -11.6 | -2.1 | 18.3
Fc1ccc(-n2nnc(-c3cccnc3)n2)cc1 | -20.4 | -45.7 | -267.6 | -39.3 | -65.3 | -87.0
c1ccc(CCNc2ccnc3cc4ccccc4cc23)cc1 | -59.5 | 11.7 | 105.6* | -16.4 | 102.6* | 94.1*
CC(C)N(Cc1nccn1C)C(=O)CC1C(=O)NCCN1Cc1ccc(F)c(F)c1 (stereo not drawn) | -8.3 | -2.7 | -2.8 | 11.9 | -9.9 | -8.5
CCCOc1ccc(C(F)(F)F)cc1NC(=O)C1CC(=O)N(Cc2ccco2)C1 (stereo not drawn) | -1.0 | -2.4 | 16.6 | -11.7 | -0.4 | -2.1
O=C1c2cccc3cccc(c23)C(=O)N1c1nccs1 | -3.1 | -21.9 | -18.9 | 5.0 | -3.3 | 10.3
SMILES | EBV LMP1 NFkB | TROY signal inh | Peg3 prom inh | TWEAK-Fn14 inh | TRPM1 prom inh | Shn3 3UTR inh
O=C(CCN1CCC(c2ccccc2)C1)c1ccc2c(c1)OCCO2 (stereo not drawn) | 82.1* | -7.5 | 17.6 | 4.2 | 7.1 | 10.9
O=S(=O)(c1ccc(N=C2NN=C(c3cc(F)ccc3F)CS2)cc1)N1CCOCC1 | 9.0 | 36.7 | -12.2 | 81.2* | 15.0 | 80.4
Cc1cccc(Nc2nc(N)nc(CCl)n2)c1C | · | -16.0 | 57.7* | -1.3 | · | -11.4
Cc1ccccc1-n1nnnc1Sc1nnnn1-c1ccccc1 | 55.4* | 43.6 | 108.8* | 87.8* | 78.4* | 0.5
O=C1C=C(c2ccoc2)N2CCC[C@H]2C1 | -7.8 | -5.6 | -0.5 | -4.2 | -3.1 | 11.3
CC1(C)CC(NC(=O)C2CCN(S(=O)(=O)c3cccc(C(F)(F)F)c3)CC2)CC(C)(C)N1 | -3.1 | 8.7 | -3.7 | 14.0 | -21.6 | -4.8
CC(C)N(CCC(=O)c1ccc2ccccc2c1)Cc1ccccc1 | 7.1 | -9.0 | 26.9 | -23.1 | -0.1 | 93.9*
CC1(C)Cc2cccc(C(=O)Nc3ccc(F)cc3F)c2O1 | -9.7 | -7.4 | -0.2 | -8.6 | -1.8 | 29.3
COc1ccc(OC)c(NC(=O)NC2CCCc3ccccc32)c1 (stereo not drawn) | 9.3 | -11.7 | 8.3 | 3.2 | 9.1 | 16.3
CCOc1ccc2nc(NC(=O)c3ccc(OCC4CCCO4)cc3)sc2c1 (stereo not drawn) | 1.5 | 48.6 | -97.1 | 61.8* | -2.3 | 41.9
C=CCn1c(=N)n(CC(O)COc2ccccc2OC)c2ccccc21 (stereo not drawn) | -3.6 | 3.9 | 12.3 | 1.9 | · | 25.5
COc1ccc(N2C(=O)CC(Sc3nnnn3-c3ccc(F)cc3)C2=O)cc1 (stereo not drawn) | 6.3 | -6.5 | 114.5* | -11.5 | 21.5 | 72.8
O=C(Nc1nnc(SCc2ccc(F)cc2)s1)c1cccnc1Cl | 1.8 | -24.9 | -13.1 | 6.7 | -5.1 | 7.4
COC(=O)c1cc(=O)n(CCc2ccc(OC)c(OC)c2)c(=Nc2ccc(F)c(Cl)c2)s1 | -30.4 | 8.9 | 99.0* | 59.8* | 7.1 | 50.2
Cn1nnnc1SCc1csc(Nc2ccccc2)n1 | -8.5 | -11.0 | -167.1 | 4.0 | -59.3 | -18.3
CN1CCN(S(=O)(=O)c2cccc(C(=O)N3CCN(c4ccccc4)CC3)c2)CC1 | -4.6 | -11.6 | 5.1 | 0.4 | -1.1 | 7.6
COc1cc2c(cc1NC(=O)CN1C(=O)NC3(CCc4ccccc43)C1=O)oc1ccccc12 (stereo not drawn) | -19.9 | 5.3 | 57.4* | 61.8* | 2.5 | 9.3
CN(C)c1ccc(CNS(=O)(=O)c2ccc3c(c2)C(C)(C)C(=O)N3C)cc1 | -0.2 | -7.0 | -3.5 | -11.8 | 3.3 | 12.3
CCn1c(C)nnc1SCC(=O)NC1CCCC1 | -4.0 | -10.3 | 4.2 | 6.9 | -4.4 | 3.3
O=C(CSc1ccc(Cl)cc1)N/N=C/c1ccc([N+](=O)[O-])o1 | -20.9 | 4.2 | -28.5 | -1.9 | 61.8* | -14.6
CCC(CC)C(=O)OCC(=O)C1(O)CCC2C3CCC4=CC(=O)CCC4(C)C3C(O)CC21C (stereo not drawn) | -2.6 | 33.0 | -9.5 | 5.5 | -3.3 | -3.6
